# In PubChem BioAssay (EPA / NIEHS):
# Inconclusive results are not listed. Activity calls are given as the source filed them. How the source made its calls: active means hit-call score of the fitted dose curve at least 0.9, where 1 is the maximum; inconclusive means response in the unintended direction; inactive means score below 0.9.
# Assay: Tanguay_ZF_120hpf_PIG_legacy: (Legacy) Oregon State University Tanguay Lab 120 Hour Post-fertilization zebrafish Assay for Pigmentation Malformation (AID 2283650);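 further: dechorionated Tropical 5D zebrafish embryos exposed singly from 6 to 120 hpf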
# Procedure: Tanguay_ZF_120hpf_legacy is a whole embryo, multiplexed endpoint assay using zebrafish larvae exposed for 120 hours post fertilization on a 96-well plate.Tanguay_ZF_120hpf_PIG_legacy is one of one assay component(s) measured or calculated from the Tanguay_ZF_120hpf_legacy assay. It is designed to make measurements of zebrafish development as detected with brightfield microscopy of developing zebrafish embryos.Data from the assay component Tanguay_ZF_120hpf_PIG_legacy was analyzed into 1 assay endpoints. This assay endpoint, Tanguay_ZF_120hpf_PIG_legacy, was analyzed in the positive analysis fitting direction relative to DMSO as the negative control and baseline of activity. Using a type of morphology reporter, gain-of-signal activity can be used to understand changes in developmentals as they relate to the whole embryo. To generalize the intended target to other relatable targets, this assay endpoint is annotated to the zebrafish development intended target family, where the subfamily is embryonic pigmentation.
# Zebrafish husbandry: Tropical 5D wild-type adult zebrafish were housed in at an approximate density of 1000 per 100 gallon tank at the Sinnhuber Aquatic Research Laboratory, Oregon State University, Corvallis, OR. Each tank was kept at standard laboratory conditions of 28C on a 14-h light/10-h dark photoperiod in fish water consisting of reverse osmosis water supplemented with a commercially available salt (Instant Ocean). Spawning funnels were placed into the tanks the night prior, and embryos were collected and staged. To increase bioavailability, the chorion was enzymatically removed using pronase (63.6mg/ml, >/= 3.5U/mg, Sigma-Aldrich: P5147) at 4 hours post fertilization (hpf) using a custom automated dechorionator.Chemical exposures: Six hpf dechorionated embryos were placed 1 embryo per well in a 96-well plate prefilled with 90 ul of EM using automated embryo placement systems (AEPS). Ten microliters of each row of dilution plate 2 was added to 2 exposure plates. The final DMSO concentration used was 0.64% (vol/vol). Thirty-two embryos were also exposed to 5uM trimethyltin chloride (positive control). Plates were sealed to prevent evaporation and foil covered to reduce light exposure and kept in a 28C incubator. Embryos were statically exposed until 120 hpf. At 24 hpf, embryos were assessed for photomotor response using a custom photomotor response analysis tool (PRAT) and for developmental toxicity endpoints (MO24: mortality at 24 hpf, DP: developmental progression, SM: spontaneous movement, and NC: notochord distortion). At 120 hpf, locomotor activity was measured using Viewpoint Zebralab and assessed for 18 endpoints. Zebrafish acquisition and analysis program (ZAAP), a custom program designed to inventory, acquire, and manage zebrafish data, was used to collect developmental endpoints as either present or absent (i.e., binary responses were recorded). If mortality occurred for an embryo (at either 24 or 120 hpf), the non-mortality endpoints were not measured.
SMILES,AC50,outcome
CC1=C(/C=C/C(C)=C/C=C/C(C)=C/C(=O)O)C(C)(C)CCC1,0.252 µM (active),–
CC[C@H](C)[C@@H](C(=O)O)n1sc2ccccc2c1=O,–,inactive
CC(=O)CC(C)(C)O,–,inactive
C=C(C)C(=O)OCCC(F)(F)C(F)(F)C(F)(F)C(F)(F)C(F)(F)C(F)(F)F,–,inactive
C[C@@H]1C[C@H]2[C@@H]3CCC4=CC(=O)C=C[C@]4(C)[C@@]3(F)[C@@H](O)C[C@]2(C)[C@@]1(O)C(=O)COP(=O)(O)O,–,inactive
c1ccc2cc3c(ccc4ccccc43)cc2c1,–,inactive
CN1CCC[C@H]1c1cccnc1,–,inactive
c1ccc2c(c1)Cc1ccccc1-2,–,inactive
CC(=O)NC1(c2cccc(F)c2)CCN(CC[C@@]2(c3ccc(Cl)c(Cl)c3)CN(c3ccccc3)C(=O)CO2)CC1,–,inactive
O=C(OCCOCCOC(=O)c1ccccc1)c1ccccc1,–,inactive
Cc1cc(CCN2CCN(c3nsc4ccccc34)CC2)cc2c1NC(=O)CC2(C)C,6.31 µM (active),–
CC(C)(C)CC(C)(C)c1ccc(O)c(-n2nc3ccccc3n2)c1,–,inactive
CCCCCCCCCCCCN1CCCC1=O,–,inactive
CC(C)(C)c1cc(C(C)(C)C)c(O)c(C(C)(C)C)c1,–,inactive
CC(C)(C)c1cccc(C(C)(C)C)c1O,–,inactive
N#C[C@@H]1CC(F)(F)CN1C(=O)CNC1CC2CCC(C1)N2c1ncccn1 (stereo not given in full),–,inactive
CCCCCCC(=O)O,–,inactive
OCCC(F)(F)C(F)(F)C(F)(F)C(F)(F)C(F)(F)C(F)(F)C(F)(F)C(F)(F)F,–,inactive
c1ccc2c(c1)ccc1ccccc12,–,inactive
CC[C@H](c1ccc(O)cc1)[C@@H](CC)c1ccc(O)cc1,–,inactive

SMILES,AC50,outcome
COC(=O)CCCCC(=O)OC,–,inactive
CCOC(=O)CC(O)(CC(=O)OCC)C(=O)OCC,–,inactive
Cc1oc(-c2ccccc2)nc1CCOc1ccc(C[C@H](Nc2ccccc2C(=O)c2ccccc2)C(=O)O)cc1,–,inactive
CCCOC(=O)c1ccc(O)cc1,49.1 µM (active),–
CCCCCCCCCCCCCCCS(=O)(=O)Oc1ccccc1,–,inactive
Cc1cc(C)c(O)c(C)c1,–,inactive
NC(=O)N(O)[C@@H]1C=C[C@H](Oc2cccc(Oc3ccc(F)cc3)c2)C1,–,inactive
ClC1=C(Cl)C(Cl)(Cl)C(Cl)=C1Cl,–,inactive
O=[N+]([O-])c1ccc(O)cc1,–,inactive
CC(C)CCCCCCOC(=O)CCCCC(=O)OCCCCCCC(C)C,–,inactive
Oc1cc2ccccc2c2ccccc12,12.9 µM (active),–
Nc1cccc2c(N)cccc12,–,inactive
CCCCC(CC)COC(=O)CCCCC(=O)OCC(CC)CCCC (stereo not given),–,inactive
CCCCCCCCOC(=O)CCCCCCCCC(=O)OCCCCCCCC,–,inactive
NC(=O)N1C(=O)C(C(=O)c2cc(Cl)cs2)c2cc(F)c(Cl)cc21 (stereo not given),–,inactive
CCN(CC)CCNc1ccc(CNC=O)c2sc3ccc(OC)cc3c(=O)c12,–,inactive
CCCCCCCCC(=O)O,–,inactive
O=C(O)Cc1cc(I)c(Oc2cc(I)c(O)c(I)c2)c(I)c1,0.0192 µM (active),–
Oc1cccc(O)c1,–,inactive
CN(C)C=O,–,inactive
